RORgamma inh – qHTS for inhibitors of ROR gamma transcriptional activity; Nuclear receptor ROR-gamma (Mus musculus), P51450; Drosophila S2 Gal4-RORgamma UAS-luciferase reporter, 20 h; Potency, µM (highest dose often 53.6 µM), for the others: top-dose activity change, negative = inhibition, actives largely listed as inhibitors; hit rate 5.4% among 310,000; AID 2551, 2010; note: potency is the fitted concentration of half-maximal effect; nearly all actives have a fitted effect of over 60% in size
Target sequence (P51450 whole entry, looked up, the tested form may be a part): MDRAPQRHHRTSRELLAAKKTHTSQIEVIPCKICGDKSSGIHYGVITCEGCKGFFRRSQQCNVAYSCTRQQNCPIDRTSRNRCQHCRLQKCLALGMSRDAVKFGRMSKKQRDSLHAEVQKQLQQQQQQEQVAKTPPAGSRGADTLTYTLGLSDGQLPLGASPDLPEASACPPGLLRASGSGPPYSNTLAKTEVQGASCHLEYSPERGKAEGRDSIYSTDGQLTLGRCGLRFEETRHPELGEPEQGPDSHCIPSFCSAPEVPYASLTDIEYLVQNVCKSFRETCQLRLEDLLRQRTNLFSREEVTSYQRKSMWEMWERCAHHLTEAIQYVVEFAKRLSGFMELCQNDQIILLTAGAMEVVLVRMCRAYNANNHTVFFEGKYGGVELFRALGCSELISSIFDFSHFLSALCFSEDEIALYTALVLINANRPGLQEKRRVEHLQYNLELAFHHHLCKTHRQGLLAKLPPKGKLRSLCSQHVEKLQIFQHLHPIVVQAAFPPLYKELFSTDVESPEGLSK
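A Gal4/UAS one-hybrid system in insect cells: metallothionein-promoter Gal4–ROR gamma fusion plus Photinus luciferase reporter. Copper sulfate 700 uM final, 20 hr ambient incubation, luminescent detection after 10 min with reagent.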
ELG1 repair inh – qHTS screen for small molecules that inhibit ELG1-dependent DNA repair in human embryonic kidney (HEK293T) cells expressing luciferase-tagged ELG1; HEK293T ELG1-luciferase reporter, luminescence, 16 h; DNA damage induced by 5-fluorouridine; Potency, µM (top dose mostly 46.1 µM), without a hit: top-dose activity change, negative = inhibition, usual class: inhibitors; hit rate 2.3% among 330,000; AID 504467, 2011; note: potency is the fitted concentration of half-maximal effect; nearly all actives have a fitted effect of over 55% in size
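DMSO vehicle served as the neutral condition. Each well held 2,000 cells given 5-fluorouridine plus compound; after 16 hr at 37 °C/5% CO2, ONE-Glo was added and luciferase measured 30 min later.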
DT40 TDP1 CPT – qHTS for Inhibitors of human tyrosyl-DNA phosphodiesterase 1 (TDP1): qHTS in cells in presence of CPT; chicken DT40 Tdp1-/-;hTDP1 cells + 20 nM CPT, ATP luminescence, 48 h; Potency, µM (series often up to 46.2 µM), for the others: top-dose activity change, negative = growth inhibition, usual class: inhibitors; hit rate 12% among 420,000; AID 686979, 2013; note: potency is the fitted concentration of half-maximal effect; nearly all actives have a fitted effect of over 55% in size
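Cell growth measured by CellTiter-Glo luminescence after a minimum 48 h, 37 C compound exposure with 20 nM CPT in Tdp1-knockout DT40 cells stably expressing hTDP1, seeded 400/well; qHTS titration format.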
TDP1 cell noCPT – qHTS for Inhibitors of human tyrosyl-DNA phosphodiesterase 1 (TDP1): qHTS in cells in absence of CPT | Potency, µM (top dose mostly 46.2 µM), for the others: top-dose activity change, negative = growth inhibition, most hits filed as inhibitors | DT40 Tdp1-/- hTDP1 cells, no CPT, ATP luminescence, 48 h | hit rate 15% among 420,000; note: potency is the fitted concentration of half-maximal effect; nearly all actives have a fitted effect of over 55% in size
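Chicken DT40 Tdp1-/- cells complemented with human TDP1, screened without camptothecin (DMSO vehicle only), 400 cells/well. Compounds pin-transferred, cells incubated at 37 °C for at least 48 hr. Growth read as ATP-dependent luminescence (CellTiter-Glo, 30 min at RT).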
IL-1B inflam inh – qHTS for Inhibitors of Inflammasome Signaling: IL-1-beta AlphaLISA Primary Screen | THP-1 LPS/ATP IL-1B secretion, AlphaLISA, 16 h; stronger effect = lower value | activity change, % at 57.5 µM | hit rate 4.7% among 360,000 | AID 743279, 2014; in the data active = activity change below about -50%; inconclusive = mostly about -30% to -49%
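THP-1 cells pretreated 1 hr with compounds (up to 57.5 uM final), then stimulated with LPS (250 ng/mL final) plus ATP (1.25 mM final); secreted IL-1B measured by AlphaLISA after 16 hr, decreased signal indicating inhibition.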
VP16 counter – VP16 counterscreen qHTS for inhibitors of ROR gamma transcriptional activity; Drosophila S2 Gal4-VP16 UAS-luciferase, luminescence, 20 h; Potency, µM (highest dose often 53.6 µM), for the others: at the highest dose activity, negative = inhibition, hits mostly inhibitors; hit rate 3.5% among 310,000;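 note: Gal4-VP16 expression switched on by copper sulfate through the metallothionein promoter; potency is the fitted concentration of half-maximal effect; nearly all actives have a fitted effect of over 50% in size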
Starred values were filed as active, the others as inactive; ? = inconclusive; . = no result shown; [ ] = another dose, or the depositor's remark. Sampled rows, rich in hits. Any-hit rate of the full collection: about 21%. Unless noted, calls come from the whole dose curve; as a rule, active = well fitted curve in the direction sought with a large enough effect; inconclusive = small, poorly fitted or top-dose-only effect, or another doubt; inactive = no such curve, though single readings can be large; an effect the other way counts as inactive or inconclusive. % is set by controls: 0 for no effect and ±100 for the full control effect.

SMILES	RORgamma inh	ELG1 repair inh	DT40 TDP1 CPT	TDP1 cell noCPT	IL-1B inflam inh	VP16 counter
Oc1ccccc1-c1nc(/C=C/c2ccccc2)nn1-c1ccccc1	-6%	17%	-27%	?	?	-18%
Cc1cccc(NC(=O)C2=C(O)c3ccccc3N(C)S2(=O)=O)c1	?	11%	?	15µM*	34	-10%
CCOc1ccccc1N=C1SC(CC(=O)Nc2ccc(OC)cc2OC)C(=O)N1CCC1=CCCCC1 (stereo unspecified)	?	7.3µM*	?	?	6	?
CCc1cccc(NC(=O)c2sc3nc4n(c(=O)c3c2C)CCC4)c1	16%	?	?	?	5	-19%
COC(=O)C(=Cc1ccccc1[N+](=O)[O-])C(=O)OC	?	23µM*	8.2µM*	12µM*	-66*	-81%
O=C(Nc1ccc2nc(-c3ccc(Br)o3)[nH]c2c1)c1ccco1	25%	-5%	?	9.2µM*	-18	1%
O=C(C[C@H]1C[C@H](C(=O)N2CCCCC2)[C@@]2(CCc3ccccc3)c3[nH]c4cc(-c5ccco5)ccc4c3CCN2C1=O)NCc1ccco1	.	-8%	?	?	-51*	.
COc1ccc(S(=O)(=O)Nc2ccc3c(c2)N(C(C)=O)CCC3)cc1F	.	.	15µM*	18µM*	.	.
CCOc1ccc(N2CC(C)Cn3c2nc2c3c(=O)n(CC(=O)O)c(=O)n2C)cc1 (stereo unspecified)	.	.	-22%	1%	.	.
Cc1nc([N+](=O)[O-])cn1CC(=O)c1ccc(Cl)cc1	-3%	-5%	-18%	23%	19	-7%
CCOc1ccc(C(=O)CSc2nc3cc(C(=O)NC4CCCC4)ccc3c(=O)n2CC2CCCO2)cc1 (stereo unspecified)	.	.	0%	1%	.	.
Cc1ccc2c(c1)-n1c(nc3ccc(C)cc3c1=O)C(Cc1ccccc1)NC2=O (stereo unspecified)	.	-23%	.	.	.	.
Cc1ccc(S(=O)(=O)N/N=C/c2ccc(C#N)cc2)cc1	9%	-16%	-11%	?	-5	-8%
COc1ccc(C)cc1S(=O)(=O)Nc1ccc(F)cc1	10%	26%	5%	-10%	53	-11%
CC(C)(C)NC(=O)CN(C(=O)Cn1nnc(-c2ccc(Cl)cc2)n1)C1CCN(Cc2ccccc2)CC1	6%	-6%	?	21µM*	-82*	0%
Fc1ccccc1C(NCCc1ccc(Cl)cc1)c1nnc(-c2ccccc2)o1 (stereo unspecified)	.	.	18µM*	?	.	.
CCC(CC)c1nnc(NC(=O)c2ccc3c(c2)OCO3)s1	?	?	-29%	?	-21	-28%
O=C(CSc1nc2ccccc2[nH]1)NCCCn1ccnc1	18%	1%	0%	-4%	12	1%
COc1ccc(NC(=O)C2CCCN2S(=O)(=O)c2cccc3cccnc23)cc1OC (stereo unspecified)	-41%	6%	6%	?	17	4%
CC1(C)CC(=O)C/C(=N\NC(=S)NCc2ccccc2)C1	14µM*	0%	-9%	-29%	-7	?
CCc1ccc(N2CC(C)Cn3c2nc2c3c(=O)n(CC(=O)O)c(=O)n2C)cc1 (stereo unspecified)	.	.	-13%	1%	.	.
Cc1ccccc1-c1cc2nccc(-c3cc(Cl)ccc3O)n2n1	.	.	-27%	?	.	.
COc1cc(OC)c(N(C)S(=O)(=O)c2cccc(C(=O)Nc3nc(C)cs3)c2)cc1Cl	.	18µM*	16µM*	?	16	.
CCc1ccccc1NC(=O)Cn1c(=O)n(-c2ccc(C)c(C)c2)c(=O)c2oc3ccccc3c21	.	.	15µM*	?	.	.
CCCC(=O)Nc1ccc(S(=O)(=O)Nc2cc(OC)ncn2)cc1	.	-2%	-1%	14%	19	.
SMILES	RORgamma inh	ELG1 repair inh	DT40 TDP1 CPT	TDP1 cell noCPT	IL-1B inflam inh	VP16 counter
Cc1ccc(C(=O)COC(=O)c2ccc(O)cc2)cc1	?	?	3%	5%	-12	11µM*
C[C@]1(O)CC(=O)C=C[C@H]1Nc1ccccc1	.	.	?	18µM*	-104*	.
O=C(c1cccc(F)c1)N1CCC2(CCN(Cc3ccncc3)CC2)CC1	-12%	.	11%	-23%	.	8%
Cc1ccc(OCCCC(=O)Nc2ccc(Cl)c(S(=O)(=O)N3CCOCC3)c2)cc1	.	23µM*	?	18µM*	?	.
O=C(Nc1ccc2nc([C@@H]3O[C@H](CO)[C@@H](O)[C@H](O)[C@H]3O)[nH]c2c1)NC(c1ccccc1)c1ccccc1	.	.	-7%	12%	23	.
O=C(NCCC1CCCCN1S(=O)(=O)c1ccc(F)cc1)C(=O)NCc1ccccn1 (stereo unspecified)	.	-4%	4%	1%	6	.
Cc1cc(C(=O)N/N=C/c2cc(Cl)cc([N+](=O)[O-])c2O)n[nH]1	7.9µM*	13µM*	14%	-9%	18	?
Cc1cc(C)cc(OCC(=O)OCc2cc([N+](=O)[O-])cc3c2OCOC3)c1	.	12%	14%	4%	11	.
Cn1cc(CN2CCCC(C(=O)c3ccc(-c4ccccc4)cc3)C2)cn1 (stereo unspecified)	2%	-4%	-24%	16µM*	-13	-13%
COCOCCn1cc(CN2CCS(=O)(=O)N(Cc3ccc(-c4ccc(Cl)cc4)cc3)C(C(C)C)C2=O)nn1 (stereo unspecified)	.	.	18µM*	21µM*	46	.
COc1ccc(CCN2C(=O)N(c3ccc(F)cc3)C(=O)C2CC(=O)Nc2ccccc2)cc1OC (stereo unspecified)	.	.	?	-24%	.	.

Assay outcomes (PubChem)
